From PubChem BioAssay (EPA / NIEHS) come the findings set out here.

Read-out in assay [1]: Interleukin-1 alpha (IL1a), IL1A (gene 3552)
Put plainly: BSK_BF4T_IL1a: BioMAP Diversity Plus: BF4T Assay for Interleukin-1 alpha (IL1a) Biomarker Activity (AID 2284264). The note with it: primary human bronchial epithelial cells with fibroblasts. Put shortly:
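Human bronchial epithelial cells co-cultured with dermal fibroblasts, dosed and read at 24 h. Secreted/surface IL-1α quantified by ELISA; gain-of-signal fitted relative to DMSO baseline. Parallel SRB total-protein staining tracked cytotoxicity.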

Read-out in the next assay: Decorin, DCN (gene 1634)
Put plainly: BSK_MyoF_Decorin: BioMAP Diversity Plus: MyoF Assay for Decorin Biomarker Activity (AID 2284265). The note with it: primary human lung fibroblasts. In a few lines: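 In this multiplexed fibroblast system, secreted or surface decorin is detected by ELISA one day after dosing, with increases scored against the DMSO vehicle.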

Read-out in assay [2]: KRT18 (gene 3875)
Kind of assay: BSK_BF4T_Keratin818: BioMAP Diversity Plus: BF4T Assay for Keratin 818 Biomarker Activity (AID 2284266). The note with it: primary human bronchial epithelial cells with fibroblasts. In a few lines: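 Co-culture of human bronchial epithelial cells and dermal fibroblasts, chemical exposure 24 h. Keratin 8/18 measured by ELISA; positive-direction fit vs DMSO. SRB total protein run in parallel cultures for cytotoxicity.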

Assay [3] can be described thus: BSK_MyoF_SRB: Viability Assessment in the BioMAP Diversity Plus: MyoF Assay (AID 2284267).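 Further: total protein by SRB absorbance in parallel cultures as cytotoxicity measure.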 The note with it: primary human lung fibroblasts. In a few lines:
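Cytotoxicity in primary human lung fibroblasts is gauged by SRB total-protein staining 24 h after dosing, with DMSO as the negative control.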

Read-out in assay [4]: Matrix Metallopeptidase 1 (MMP1), MMP1 (gene 4312)
Put plainly: BSK_MyoF_MMP1: BioMAP Diversity Plus: MyoF Assay for Matrix Metallopeptidase 1 (MMP1) Biomarker Activity (AID 2284268). The note with it: primary human lung fibroblasts. Put shortly:
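Fibroblasts from human lung receive compound for 24 h before ELISA quantitation of MMP1. DMSO serves as baseline, and the endpoint is fitted for signal gain.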

Read-out in assay [5]: TIMP metallopeptidase inhibitor 1 (TIMP1), TIMP1 (gene 7076)
Put plainly: BSK_MyoF_TIMP1: BioMAP Diversity Plus: MyoF Assay for TIMP metallopeptidase inhibitor 1 (TIMP1) Biomarker Activity (AID 2284269). The note with it: primary human lung fibroblasts. Put shortly:
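ELISA read-out of TIMP-1 from primary human lung fibroblast cultures 24 h after compound dosing; gain of signal relative to DMSO vehicle baseline defines activity.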

Read-out in assay [6]: Matrix Metallopeptidase 1 (MMP1), MMP1 (gene 4312)
Put plainly: BSK_BF4T_MMP1: BioMAP Diversity Plus: BF4T Assay for Matrix Metallopeptidase 1 (MMP1) Biomarker Activity (AID 2284270). The note with it: primary human bronchial epithelial cells with fibroblasts. Put shortly: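 Co-culture of human bronchial epithelial cells and dermal fibroblasts; MMP-1 levels measured by ELISA 24 hours after chemical dosing, relative to DMSO. Cytotoxicity checked in parallel cultures by SRB total-protein staining.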

Read-out in assay [7]: Plasminogen Activator Inhibitor-1 (PAI1), SERPINE1 (gene 5054)
Kind of assay: BSK_BF4T_PAI1: BioMAP Diversity Plus: BF4T Assay for Plasminogen Activator Inhibitor-1 (PAI1) Biomarker Activity (AID 2284273). The note with it: primary human bronchial epithelial cells with fibroblasts. In a few lines:
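Co-culture of human bronchial epithelial cells and dermal fibroblasts exposed to compound for 24 h. PAI-1 measured by ELISA; activity fitted in positive direction versus DMSO. Parallel SRB staining assessed overt cytotoxicity.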

Read-out in assay [8]: Matrix Metallopeptidase 9 (MMP9), MMP9 (gene 4318)
Kind of assay: BSK_BF4T_MMP9: BioMAP Diversity Plus: BF4T Assay for Matrix Metallopeptidase 9 (MMP9) Biomarker Activity (AID 2284276). The note with it: primary human bronchial epithelial cells with fibroblasts. Put shortly:
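Co-culture of human bronchial epithelial cells and dermal fibroblasts dosed for 24 h; MMP-9 quantified by ELISA and fitted upward versus DMSO. Cytotoxicity monitored in parallel cultures by SRB total-protein staining at the biomarker time point.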

Read-out in assay [9]: Interleukin-8 (IL8), CXCL8 (gene 3576)
Kind of assay: BSK_IMphg_IL8: BioMAP Diversity Plus: IMphg Assay for Interleukin-8 (IL8) Biomarker Activity (AID 2284277). The note with it: primary human endothelial cells with macrophages. In a few lines:
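Co-culture of human venular endothelial cells and macrophages exposed to chemicals for 24 h; IL-8 quantified by ELISA and compared against the DMSO baseline, with SRB total-protein staining in parallel cultures for cytotoxicity.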

Read-out in assay [10]: Interferon-inducible T-cell alpha chemoattractant (ITAC), CXCL11 (gene 6373)
Put plainly: BSK_BE3C_ITAC: BioMAP Diversity Plus: BE3C Assay for Interferon-inducible T-cell alpha chemoattractant (ITAC) Biomarker Activity (AID 2284279). The note with it: primary human bronchial epithelial cells. Put shortly:
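ELISA read-out of I-TAC after 24 h chemical dosing of human lung primary bronchial epithelial cells; gain-of-signal fit vs DMSO baseline. Parallel SRB total-protein staining (0.1% SRB, 10% TCA fixation, 560 nm) assessed cytotoxicity.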

Read-out in assay [11]: Epidermal growth factor receptor (EGFR), EGFR (gene 1956)
Kind of assay: BSK_BE3C_EGFR: BioMAP Diversity Plus: BE3C Assay for Epidermal growth factor receptor (EGFR) Biomarker Activity (AID 2284281). The note with it: primary human bronchial epithelial cells. Put shortly:
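Primary human lung bronchial epithelial cells; compound, 24 h; EGFR measured by ELISA; positive-direction fit vs DMSO baseline.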

Read-out in assay [12]: KRT18 (gene 3875)
Put plainly: BSK_BE3C_Keratin818: BioMAP Diversity Plus: BE3C Assay for Keratin 818 Biomarker Activity (AID 2284282). The note with it: primary human bronchial epithelial cells. Put shortly: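 BE3C: human bronchial epithelial primary cells, 24 h exposure, Keratin 8/18 ELISA; DMSO = negative control/baseline; cytotoxicity by parallel SRB stain (0.1% SRB after 10% TCA fixation, 560 nm).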

Read-out in assay [13]: Intercellular Adhesion Molecule 1 (ICAM1), ICAM1 (gene 3383)
Put plainly: BSK_BE3C_ICAM1: BioMAP Diversity Plus: BE3C Assay for Intercellular Adhesion Molecule 1 (ICAM1) Biomarker Activity (AID 2284278).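 Further: cell-surface ICAM-1 protein level quantified by ELISA.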 The note with it: primary human bronchial epithelial cells. In a few lines: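 Measured by ELISA: ICAM-1 expressed by primary human bronchial epithelial cells 24 h after compound treatment, with upward-direction fitting versus DMSO vehicle.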

Read-out in assay [14]: Interleukin-8 (IL8), CXCL8 (gene 3576)
Put plainly: BSK_BE3C_IL8: BioMAP Diversity Plus: BE3C Assay for Interleukin-8 (IL8) Biomarker Activity (AID 2284280). The note with it: primary human bronchial epithelial cells. Put shortly: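 ELISA read-out of IL-8 in human lung bronchial epithelial primary cell cultures, 24 h post-dosing; endpoint analysed as signal increase relative to DMSO baseline.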

Read-out in assay [15]: urokinase Plasminogen Activator (uPA), PLAU (gene 5328)
Put plainly: BSK_BF4T_uPA: BioMAP Diversity Plus: BF4T Assay for urokinase Plasminogen Activator (uPA) Biomarker Activity (AID 2284275). The note with it: primary human bronchial epithelial cells with fibroblasts. Put shortly: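 Co-culture of human bronchial epithelial cells and dermal fibroblasts; uPA quantified by ELISA 24 hours after dosing, fitted relative to DMSO. Parallel SRB total-protein staining assessed overt cytotoxicity.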

The nature of assay [16]: BSK_BF4T_SRB: Viability Assessment in the BioMAP Diversity Plus: BF4T Assay (AID 2284274). The note with it: primary human bronchial epithelial cells with fibroblasts. Put shortly:
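Co-culture of human bronchial epithelial cells and dermal fibroblasts (BioMAP BF4T) exposed 24 h. Total protein by sulforhodamine B staining (0.1% SRB after 10% TCA fixation, 560 nm) in parallel cultures; fitted vs DMSO.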

The AC50 is the concentration at which the activity in the assay is half-maximal.

Structures are written as SMILES. Activity calls are given as the source filed them. How the source made its calls: active means hit-call score of the fitted dose curve at least 0.9, where 1 is the maximum; inactive means score below 0.9.

Regarding `O=C(CC(=O)C(F)(F)C(F)(F)F)C(F)(F)F`, the outcome was “inactive” in assay [1]; “inactive” with Decorin, DCN (gene 1634); “inactive” in the assay with KRT18 (gene 3875) [2]; “inactive” in assay [3]; “inactive” in assay [4]; “inactive” in assay [5]. The result in [6], in assay [7], in assay [8], in assay [9], in assay [10] and in assay [11] was inactive. Besides, in the assay with KRT18 (gene 3875) [12], the result was inactive.
`C=CC(F)(F)C(F)(F)C(F)(F)C(F)(F)C(F)(F)C(F)(F)C(F)(F)C(F)(F)F`: the outcome in assay [1] was “inactive”; with Decorin, DCN (gene 1634), “inactive”; with KRT18 (gene 3875) [2], “inactive”; in assay [3], “inactive”; in assay [4], “inactive”; in assay [5], “inactive”. Moreover, the outcome (in assay [6]; in assay [7]; in assay [8]; in assay [9]; in [10]; in the assay with KRT18 (gene 3875) [12]) was inactive.
`O=S(=O)(OCC(F)F)C(F)(F)F`: the outcome in [1] was “inactive”; with Decorin, DCN (gene 1634), “inactive”; in the assay with KRT18 (gene 3875) [2], “inactive”; in assay [3] it was “inactive”; in assay [4] it was “inactive”; in assay [5] it was “inactive”. Besides, the result in assay [6], in [7], in assay [8], in assay [9], in assay [13] and in assay [10] was inactive. For the same compound, the outcome (in assay [14]; with KRT18 (gene 3875) [12]) was inactive.
Take `C=CC/C=C/C/C=C/C/C=C/C`: the outcome was “inactive” in the assay with Decorin, DCN (gene 1634); “inactive” in [3]; “inactive” in assay [4]; “inactive” in [5].
Turning to `CCCCCCCOC(=O)c1ccccc1C(=O)OCCCCCCC`, the outcome with Decorin, DCN (gene 1634) is “inactive”; in [3] it was “inactive”; in assay [4], “inactive”; in assay [5] it was “inactive”.
`FC(F)(F)C(F)(F)C(F)(F)C(F)(F)CCI`: the outcome in assay [1] is “inactive”; in the assay with Decorin, DCN (gene 1634) it was “inactive”; with KRT18 (gene 3875) [2] it was “inactive”; in assay [3], “inactive”; in assay [4], “inactive”; in [5], “inactive”. Moreover, the outcome in [6], in assay [7], in assay [15], in assay [8], in [9] and in [10] was inactive. Besides, the outcome (in assay [14]; with KRT18 (gene 3875) [12]) was inactive.
As for `FC(F)(F)C(F)(F)C(F)(F)C(F)(F)C(F)(F)C(F)(F)C(F)(F)C(F)(F)F`, the outcome in [1] is “inactive”; with Decorin, DCN (gene 1634), “inactive”; in the assay with KRT18 (gene 3875) [2] it was “inactive”; in assay [3], “inactive”; in assay [4], “inactive”; in [5], “inactive”. Further, the result (in assay [6]; in assay [7]; in assay [8]; in assay [9]; in [10]; in the assay with KRT18 (gene 3875) [12]) was inactive.
For `O=S(=O)(O)C(F)(F)C(F)(F)C(F)(F)C(F)(F)C(F)(F)C(F)(F)C(F)(F)F`, the outcome in [1] is “inactive”; in the assay with Decorin, DCN (gene 1634), “inactive”; in the assay with KRT18 (gene 3875) [2], “inactive”; in [3] it was “inactive”; in assay [4] it was “inactive”; in [5], “inactive”. In addition, the outcome in assay [6], in assay [7], in assay [16], in [8], in assay [9] and in assay [10] was inactive. In the assay with KRT18 (gene 3875) [12], the result was inactive.
As to `CCCCC(CC)COP(=O)(O)OCC(CC)CCCC` (stereo not drawn), the concentration at half-maximal activity (AC50) in [10] is 28.9 µM (active). Besides, the outcome with KRT18 (gene 3875) [12] was inactive.
